Source: PubChem BioAssay (National Center for Advancing Translational Sciences (NCATS))
SMN2 splice enh – increases expression of the SMN2 splice variant; HEK293 SMN2-luciferase splicing reporter, luminescence, 30-36 h; Potency, µM (top dose mostly 46.1 µM), for inactives: at the highest dose activity change, positive = activation, usual class: activators; 210,000 compounds, 2.8% hits; AID 1458; also: % of control where 0% means no effect; nearly all actives have a fitted effect of over 55% in size
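qHTS luciferase splicing reporter: luminescence rises when SMN2 exon 7 is included in transfected HEK293 cells. Compound exposure lasted 30-36 h at 37C, with 4.5 mM final sodium butyrate as control, followed by a ONE-Glo read.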
NPC1 promoter act – activates the NPC1 promoter; 320,000 compounds, 2.4% hits; Huh7 NPC1 promoter luciferase reporter, 24 h; Potency, µM (highest dose often 9.22 µM), for inactives: at the highest dose activation, most hits filed as activators; also: % of control where 0% means no effect; nearly all actives have a fitted effect of over 60% in size
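Stably transfected Huh7 (NPC1 promoter→luciferase), 1500 cells/well in Opti-MEM + 10% FBS, 2 h settle, then compound 24 h at 37 °C. Luminescence after 10 min with Amplite reagent.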
Rab9 promoter act – activates the Rab9 promoter; Huh7 Rab9 promoter-luciferase reporter, luminescence, 24 h; Potency, µM (titrated, usually from 9.22 µM), for the others: at the top dose activation, negative = inhibition, hits mostly activators; 320,000 compounds, 2.8% hits; also: % of control where 0% means no effect; nearly all actives have a fitted effect of over 60% in size
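Luminescence from Amplite-detected luciferase (10 minutes, ambient) reports Rab9 promoter activation. Before that, stable Rab9-luciferase Huh7 cells (1500/well, reduced-serum OP-MEM I plus 10% FBS) were exposed to compound for 24 hours at 37C.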
KinaseGlo FLuc – Kinase-Glo luciferase inhibition (counter-screen); Q27757; Kinase-Glo luciferase, ATP luminescence, 8 min; Potency, µM (highest dose often 38.3 µM), for the others: at the highest dose activity change, negative = inhibition, hits mostly inhibitors; 200,000 compounds, 0.28% hits; AID 1379; also: % is scaled to controls: 0 for no effect and ±100 for the full control effect; nearly all actives have a fitted effect of over 60% in size
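Compound is pinned into ATP-containing buffer (10 uM ATP, imidazole pH 7.2, 7 mM MgCl2). Kinase-Glo luciferase reagent is then added. Light output is recorded following an 8-min room-temperature incubation.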
ELG1 genotox – induces genotoxicity in HEK293T cells with luciferase-tagged ELG1. HEK293T ELG1-luciferase reporter, luminescence, 16 h. Potency, µM (highest dose often 46 µM), without a hit: at the top dose activity change, positive = activation, most hits filed as activators. 330,000 compounds, 1.3% hits. AID 504466; also: % of control where 0% means no effect; nearly all actives have a fitted effect of over 60% in size
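Genotoxicity was scored as increased ELG1-luciferase reporter signal, measured by ONE-Glo luminescence (30 min, room temperature). Compound or vehicle exposure of the HEK293T reporter cells lasted 16 hr at 37°C.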
FLuc counter – counter-screen for miR-21 project: firefly luciferase inhibitors or activators; Potency, µM (highest dose often 57.5 µM), for the others: at the highest dose activity change, negative = inhibition, hits mostly inhibitors; 360,000 compounds, 6.9% hits; purified FLuc, Km substrates, luminescence inhibition;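 also: plate controls were vehicle for no effect and reference inhibitor for full effect; nearly all actives have a fitted effect of over 55% in size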
Target sequence (P08659 whole entry, looked up): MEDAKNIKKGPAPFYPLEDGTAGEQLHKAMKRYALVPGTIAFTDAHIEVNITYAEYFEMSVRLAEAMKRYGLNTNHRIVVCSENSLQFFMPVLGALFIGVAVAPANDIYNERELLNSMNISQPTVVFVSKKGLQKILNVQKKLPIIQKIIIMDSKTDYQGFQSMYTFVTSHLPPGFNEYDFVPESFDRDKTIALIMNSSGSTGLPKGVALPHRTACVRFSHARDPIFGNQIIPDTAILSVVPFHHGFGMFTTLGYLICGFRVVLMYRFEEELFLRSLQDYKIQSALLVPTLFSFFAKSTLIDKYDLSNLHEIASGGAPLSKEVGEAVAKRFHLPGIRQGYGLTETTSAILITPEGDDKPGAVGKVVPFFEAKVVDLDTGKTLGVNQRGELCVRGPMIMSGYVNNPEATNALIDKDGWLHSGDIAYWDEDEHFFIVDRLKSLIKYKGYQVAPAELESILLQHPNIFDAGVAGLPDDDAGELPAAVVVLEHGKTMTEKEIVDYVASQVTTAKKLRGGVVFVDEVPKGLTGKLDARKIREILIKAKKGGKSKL
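Purified P. pyralis luciferase, 10 nM final, with Km-level 10 uM D-luciferin and 10 uM ATP in 50 mM Tris acetate pH 7.5, 10 mM Mg acetate, 0.01% Tween-20, 0.05% BSA; 6-point qHTS titration about 60 µM downward; luminescence read.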
Numbers without * were called inactive; [ ] = dose if it differs, or a comment. Hits are enriched below; roughly 7.5% of the tested compounds scored in any of these assays. Calls follow the shape of the dose curve; as a rule, active = well fitted curve in the direction sought with a large enough effect; inconclusive = small, poorly fitted or top-dose-only effect, or another doubt; inactive = no such curve, though single readings can be large; an effect the other way counts as inactive or inconclusive. Potency is read from the fitted curve at half-maximal effect.

`O=C(CSCc1ccc(F)cc1)Nc1ccccc1` gave SMN2 splice enh 6%, NPC1 promoter act 5%, Rab9 promoter act -2%, KinaseGlo FLuc 1%, ELG1 genotox 9% and FLuc counter -22%.
`COc1cc(C(=O)N=c2sc3ccccc3n2C)cc(OC)c1OC` gave SMN2 splice enh -27%, NPC1 promoter act 12%, Rab9 promoter act inconclusive, KinaseGlo FLuc 1%, ELG1 genotox 5% and FLuc counter inconclusive.
`CCc1nn2c(=O)cc(COC(=O)c3ccccc3NC(=O)c3ccc(C(C)(C)C)cc3)nc2s1` gave FLuc counter 5.4µM*.
COc1cc(C(=O)NS(=O)(=O)c2ccccc2C)ccc1Cc1cn(C)c2ccc(NC(=O)OC3CCCC3)cc12 was read as NPC1 promoter act 6%, Rab9 promoter act 0% and FLuc counter 11µM*.
Screening CN(C)/C=C/C(=O)c1cnc(-c2ccccc2)s1 returned SMN2 splice enh 11µM*, NPC1 promoter act 2µM*, Rab9 promoter act 1.4µM*, KinaseGlo FLuc -5%, ELG1 genotox inconclusive and FLuc counter 11µM*.
`Nc1ccc(C(=O)N/N=C\c2cc(N=Nc3cccc4ccccc34)ccc2O)cc1` gave SMN2 splice enh -76%, NPC1 promoter act -7%, Rab9 promoter act 1%, KinaseGlo FLuc 0%, ELG1 genotox -7% and FLuc counter 7.6µM*.
For Cc1ccc(C)c(N2C(=O)N(Cc3ccccc3C)c3ccccc3S2(=O)=O)c1 the results were FLuc counter -7%.
Cn1c(-c2ccccc2)c(C#Cc2ccc(N)cc2)c2ccccc21 was read as ELG1 genotox -2%.
`O=C(CSc1nc2ccccc2nc1SCC(=O)N1CCOCC1)N1CCOCC1` gave SMN2 splice enh 1%, NPC1 promoter act -1%, Rab9 promoter act -2%, KinaseGlo FLuc 0%, ELG1 genotox -7% and FLuc counter -2%.
For CCOC(=O)C1CCN(C(=O)C2CCN(c3nnc(C)c4c(C)n(-c5ccccc5)nc34)CC2)CC1 the results were FLuc counter 0%.
For Cn1c(-c2ccc(Br)o2)nc2ccccc21 the results were SMN2 splice enh 13µM*, NPC1 promoter act 1.4µM*, Rab9 promoter act 1.4µM*, KinaseGlo FLuc 10µM*, ELG1 genotox inconclusive and FLuc counter 2.4µM*.
COc1ccc(/C=C2/SC(=S)N(CCCC(=O)N3CCN(C)CC3)C2=O)cc1 was read as NPC1 promoter act -5%, Rab9 promoter act -7%, ELG1 genotox 1% and FLuc counter 21µM*.
C/C(CC(=O)Nc1ccccn1)=N\NC(=O)c1ccncc1 was read as NPC1 promoter act 1%, Rab9 promoter act 2%, ELG1 genotox 3% and FLuc counter 2%.
For CCn1c(=O)cc(SCC(=O)Nc2ccc3c(c2)OCO3)c2ccccc21 the results were SMN2 splice enh 18%, NPC1 promoter act 5%, Rab9 promoter act -4%, KinaseGlo FLuc 1%, ELG1 genotox 16% and FLuc counter -13%.
For C/C(=N/NC(=O)c1ccc(Cl)cc1Cl)c1cccnc1 the results were NPC1 promoter act 2%, Rab9 promoter act 16%, ELG1 genotox 1% and FLuc counter inconclusive.
`Cc1csc(N/N=C/c2ccc([N+](=O)[O-])cc2)n1` gave NPC1 promoter act inconclusive, Rab9 promoter act 2.8µM*, ELG1 genotox 10% and FLuc counter inconclusive.
For NC(=O)CSc1nc(-c2ccccc2Cl)ns1 the results were SMN2 splice enh inconclusive, NPC1 promoter act inconclusive, Rab9 promoter act 3.2µM*, KinaseGlo FLuc -7%, ELG1 genotox 13% and FLuc counter inconclusive.
Screening Cc1ccc2nc(-c3ccc(Cl)c(NC(=O)c4ccc5c(c4)OCCO5)c3)oc2c1 returned SMN2 splice enh -34% and FLuc counter 11µM*.
Screening O=C(CCNS(=O)(=O)c1ccc(F)c(Cl)c1)NCc1ccccc1F returned ELG1 genotox 1%.
`COCC1CCCN(C(=O)c2ccc3nc(Cc4cccc(Cl)c4)oc3c2)C1` (stereo unspecified) gave NPC1 promoter act 3.2µM*, Rab9 promoter act 2.2µM*, ELG1 genotox inconclusive and FLuc counter 13µM*.
COCCn1c(C)cc(C(=O)Cn2nc(C(=O)O)c3ccccc3c2=O)c1C was read as SMN2 splice enh 25%, NPC1 promoter act 30%, Rab9 promoter act inconclusive, KinaseGlo FLuc -4%, ELG1 genotox 8.2µM* and FLuc counter 1.2µM*.
`O=C(Nc1ccc(N2CCOCC2)c([N+](=O)[O-])c1)c1ccco1` gave SMN2 splice enh 13µM*, NPC1 promoter act 26%, Rab9 promoter act inconclusive, KinaseGlo FLuc 0%, ELG1 genotox 7% and FLuc counter 17µM*.
CCC(CC)C(=O)Nc1ccc(Nc2ccccc2)cc1 was read as SMN2 splice enh -1%, NPC1 promoter act 1%, Rab9 promoter act 10%, KinaseGlo FLuc 3%, ELG1 genotox 0% and FLuc counter inconclusive.
COc1cccc(C(=O)Nc2cccc(C(C)=O)c2)c1 was read as NPC1 promoter act inconclusive, Rab9 promoter act inconclusive, KinaseGlo FLuc inconclusive, ELG1 genotox inconclusive and FLuc counter 21µM*.
For Cc1nc2cc(NC(=O)c3ccc(Br)s3)ccc2s1 the results were NPC1 promoter act 0.4µM*, Rab9 promoter act 0.32µM*, ELG1 genotox inconclusive and FLuc counter 0.48µM*.
COc1ccc2c(CNCc3ccc(Cl)cc3)c(C(=O)O)n(Cc3ccccc3C)c2c1 was read as FLuc counter -1%.
CN(C(=O)c1nn(C)c2c1COc1ccccc1-2)c1cccc(C(F)(F)F)c1 was read as FLuc counter 4%.
`Cc1cccc(-c2ccc3ncnc(N(C)Cc4ccco4)c3c2)c1` gave NPC1 promoter act -2%, Rab9 promoter act 19% and FLuc counter inconclusive.
`Cc1ccc(CONC(=O)c2cccc(C)c2)cc1` gave NPC1 promoter act 16%, Rab9 promoter act inconclusive, ELG1 genotox -1% and FLuc counter inconclusive.
Screening CCOc1ccc(NC(=O)Nc2cccn(Cc3ccccc3)c2=O)cc1 returned SMN2 splice enh -20%, NPC1 promoter act 3%, Rab9 promoter act 0%, KinaseGlo FLuc -4%, ELG1 genotox -1% and FLuc counter 9.5µM*.
Screening Cc1ccc(C(=O)OC(C)C(=O)c2cc(C)c(C)cc2C)o1 (stereo unspecified) returned NPC1 promoter act 1%, Rab9 promoter act -2%, ELG1 genotox -3% and FLuc counter inconclusive.
COc1cccc(/C=C2\NC(=O)NC2=O)c1O was read as NPC1 promoter act 29%, Rab9 promoter act 26%, ELG1 genotox inconclusive and FLuc counter 7.6µM*.
Screening COc1cc(CN(C(=O)Nc2cccc(Cl)c2)c2ccccn2)cc(OC)c1OC returned FLuc counter -10%.
